CtBP-E1A inh: CtBP/E1A binding inhibition. AlphaScreen GST-E1A/His-CtBP binding, 1536-well; stronger effect = lower value. activity change, % (test concentration not listed). actives 0.49% (n = 340,000). AID 651724; in the data active means activity change below about -65%; inconclusive means mostly about -30% to -63%
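AlphaScreen with 125 nM GST-E1A and 125 nM His-CtBP (5X stocks) in Tris pH 8.0, 300 mM NaCl, BSA, Tween 20, TCEP. Compounds preincubated 2 h at 37 deg C, then glutathione donor/nickel acceptor beads added for 1 h at 37 deg C in dark.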
HP1b chromo inh: blocks HP1-beta chromodomain binding to methylated histone tails. P83916. AlphaScreen HP1-beta / biotin-H3K9me3 peptide binding. Potency, µM (top dose mostly 114 µM), most hits filed as inhibitors. actives 0.56% (n = 390,000). AID 540317; further: nearly all actives have a fitted effect of over 70% in size
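Compound inhibition of the preformed complex between 50 nM HP1-beta and 50 nM biotinylated H3K9me3 peptide was read by AlphaScreen. Buffer was PBS pH 7.4 with 0.01% Tween-20. Incubations ran 30 min at room temperature, with 10 ug/mL donor/acceptor beads.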
BAZ2B inh: BAZ2B (human) inhibition; Q9UIF8; AlphaScreen BAZ2B-H3K14Ac peptide displacement; Potency, µM (series often up to 114 µM), actives largely listed as inhibitors; actives 4.4% (n = 360,000); AID 504333; further: nearly all actives have a fitted effect of over 60% in size
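AlphaScreen luminescence quantifies BAZ2B engagement of H3K14Ac peptide; the protein and biotinylated peptide are both at 50 nM final, buffer PBS pH 7.4 with 0.01% Tween-20, all steps at room temperature.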
Six1-Eya2 inh: Six1/Eya2 interaction inhibition. activity change, % (concentration not given with the values). Q15475+O00167. AlphaScreen GST-Six1/His-Eya2 binding, biochemical; stronger effect = lower value. actives 0.56% (n = 360,000); in the data active means activity change below about -65%; inconclusive means mostly about -30% to -63%
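AlphaScreen with GST-Six1 and His-Eya2 (5X mix: 250 nM and 500 nM), glutathione donor and nickel acceptor beads; buffer 50 mM Tris pH 8.0, 300 mM NaCl, 1 mM TCEP; 1 h at 37 C in the dark.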
JMJD2A Tudor inh: inhibitors of human JMJD2A Tudor domain | Potency, µM (titrated, usually from 114 µM), actives largely listed as inhibitors | actives 4.4% (n = 390,000) | AID 504339 | O75164 | AlphaScreen JMJD2A-Tudor / H3K4me3 peptide binding; further: nearly all actives have a fitted effect of over 50% in size
Target sequence (O75164 whole entry, looked up, the tested form may be a part): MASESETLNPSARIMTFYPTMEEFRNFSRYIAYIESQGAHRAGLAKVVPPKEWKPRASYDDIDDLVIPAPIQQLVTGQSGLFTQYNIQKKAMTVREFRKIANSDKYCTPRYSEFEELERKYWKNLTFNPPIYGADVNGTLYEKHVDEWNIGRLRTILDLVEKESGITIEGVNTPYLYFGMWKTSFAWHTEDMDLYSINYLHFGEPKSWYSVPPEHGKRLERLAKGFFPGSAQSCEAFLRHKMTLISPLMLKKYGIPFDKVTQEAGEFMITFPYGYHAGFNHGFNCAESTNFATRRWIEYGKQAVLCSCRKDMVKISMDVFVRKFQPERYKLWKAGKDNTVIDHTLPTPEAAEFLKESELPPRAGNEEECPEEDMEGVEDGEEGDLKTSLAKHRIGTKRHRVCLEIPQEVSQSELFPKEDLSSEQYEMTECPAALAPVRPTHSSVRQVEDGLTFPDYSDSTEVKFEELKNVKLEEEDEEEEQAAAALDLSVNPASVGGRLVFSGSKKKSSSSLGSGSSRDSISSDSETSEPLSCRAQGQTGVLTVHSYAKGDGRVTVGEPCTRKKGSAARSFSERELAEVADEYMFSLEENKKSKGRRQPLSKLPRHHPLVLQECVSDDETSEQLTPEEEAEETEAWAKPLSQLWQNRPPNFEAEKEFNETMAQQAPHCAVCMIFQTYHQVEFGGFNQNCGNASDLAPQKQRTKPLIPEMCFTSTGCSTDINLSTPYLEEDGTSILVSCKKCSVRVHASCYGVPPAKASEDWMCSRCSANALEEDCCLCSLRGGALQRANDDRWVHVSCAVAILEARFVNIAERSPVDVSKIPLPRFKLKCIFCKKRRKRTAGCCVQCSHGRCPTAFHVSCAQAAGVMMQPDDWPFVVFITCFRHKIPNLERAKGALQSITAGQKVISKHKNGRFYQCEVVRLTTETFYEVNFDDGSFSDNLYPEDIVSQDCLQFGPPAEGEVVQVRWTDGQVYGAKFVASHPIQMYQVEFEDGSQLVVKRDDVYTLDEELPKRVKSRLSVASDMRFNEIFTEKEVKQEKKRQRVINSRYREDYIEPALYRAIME
G9a inh: blocks human histone lysine methyltransferase G9a; Q96KQ7; G9a H3K9 monomethylation, AlphaScreen, 2 h; Potency, µM (doses to about 102 µM), actives largely listed as inhibitors; actives 8.8% (n = 350,000); further: nearly all actives have a fitted effect of over 75% in size
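G9a (20 nM) preincubated 15 min RT with compounds, then 500 nM biotinylated H3K9 peptide and 20 uM SAM added; 2 h RT reaction. Monomethyl-H3K9 product detected by AlphaScreen with anti-H3K9me1 antibody, streptavidin donor and anti-rabbit IgG acceptor beads.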
Large screens that a line does not name were inactive. Shown are actives, neighbours in structure and some others; about 10% of the full set was active somewhere. Unless noted, the call rests on the fitted dose curve; in most records, active means well fitted inhibition curve with a large enough effect; inconclusive means small, poorly fitted or top-dose-only effect; inactive means no such curve, though single readings can be large or run the other way.

N#CC1=C2SCN(Cc3ccccc3)CN2C(=O)CC1c1ccccc1F (stereo not drawn)	HP1b chromo inh inconclusive, JMJD2A Tudor inh 79.4µM, G9a inh 1.78µM
COc1ccc2cc(C(c3nnnn3Cc3ccc(F)cc3)N3CCCCCC3)c(=O)[nH]c2c1 (stereo not drawn)	G9a inh inconclusive
O=C1/C(=C/c2cccnc2)SC(=S)N1Nc1ccccc1	BAZ2B inh inconclusive, G9a inh 39.8µM
O=[N+]([O-])c1ccc(N/N=C/c2ccc(O)c(O)c2O)c(S(=O)(=O)N2CCOCC2)c1	HP1b chromo inh 20µM, BAZ2B inh 32µM, JMJD2A Tudor inh 45µM (no result: G9a inh)
CCCCC(c1nnnn1C(C)C)N1CCN(C(=O)c2ccco2)CC1 (stereo not drawn)	JMJD2A Tudor inh inconclusive, G9a inh 50µM
COc1cc(/C=N/NC(=O)Nc2ccccc2)ccc1OC(C)=O	none
C=CCn1cn[nH]c1=S	BAZ2B inh inconclusive, JMJD2A Tudor inh inconclusive, G9a inh 12.6µM
CC1=C(C(=O)Nc2ccccc2)C(c2cccc(Cl)c2)n2nc(SCC(=O)c3ccc(C)cc3)nc2N1 (stereo not drawn)	none (no result: CtBP-E1A inh, Six1-Eya2 inh)
CCN(CC)c1ccc(C(=C2C=CC(=[N+](CC)CC)C=C2)c2ccccc2)cc1	HP1b chromo inh 10µM, Six1-Eya2 inh inconclusive, JMJD2A Tudor inh 16µM (no result: BAZ2B inh, G9a inh)
C/C(=C\c1cc2ccccc2o1)C1Nc2cccc3cccc(c23)N1	HP1b chromo inh inconclusive, JMJD2A Tudor inh inconclusive (no result: CtBP-E1A inh, Six1-Eya2 inh)
COc1ccc(CN(Cc2ccccc2)C(=O)c2ccco2)cc1COc1ccc(NC(C)=O)cc1	JMJD2A Tudor inh inconclusive (no result: CtBP-E1A inh, BAZ2B inh, Six1-Eya2 inh, G9a inh)
Cc1cc(C)nc(NC2=NCC(=O)N2c2ccc(F)c(Cl)c2)n1	JMJD2A Tudor inh inconclusive
COc1ccc(S(=O)(=O)N(CC(=O)Nc2cccc(C(F)(F)F)c2)c2ccc(C)cc2)cc1	none (no result: CtBP-E1A inh, Six1-Eya2 inh)
CC(=O)Nc1ccc(-n2c(CCC(=O)O)ccc2-c2ccc(C)cc2)cc1	G9a inh 14.1µM (no result: CtBP-E1A inh, Six1-Eya2 inh)
Cc1cc(C(=O)CCC(=O)N(C)CC(=O)Nc2c(Cl)cccc2Cl)c(C)s1	none
Cc1ccc(N2CCN(/N=C/C3=C(N4CCOCC4)C(=C\c4ccccc4)/CC3)CC2)cc1	none
CN(C)c1ccc(C2CNC(c3ccc(Cl)c([N+](=O)[O-])c3)c3[nH]c4ccccc4c32)cc1 (stereo not drawn)	HP1b chromo inh inconclusive, BAZ2B inh 10µM, JMJD2A Tudor inh 35µM, G9a inh inconclusive (no result: CtBP-E1A inh)
COc1ccc(/C=C/C(=O)c2cc(Cl)cc(Cl)c2O)c(OC)c1	none
CCCCn1c(N)c(N(CC(C)C)C(=O)Cc2ccc3c(c2)OCCO3)c(=O)[nH]c1=O	G9a inh 50µM
Cc1ccc2c(=O)cc(C(=O)Nc3cccc(C(F)(F)F)c3)oc2c1C	none (no result: CtBP-E1A inh, Six1-Eya2 inh)
CC(=O)/C(N=Nc1cccc(C(F)(F)F)c1)=C(\C)O	none
O=C(/C=C/Nc1ccc(F)cc1F)c1cccs1	G9a inh 14µM
CCn1cc([N+](=O)[O-])c(C(=O)N2N=C(c3ccc(OC)cc3OC)CC2c2ccccc2O)n1 (stereo not drawn)	HP1b chromo inh inconclusive, JMJD2A Tudor inh inconclusive, G9a inh 44.7µM
O=C(Nc1ccc(S(=O)(=O)NCc2ccco2)cc1)c1cccc(F)c1	G9a inh 56µM
O=C1Nc2ccccc2OC1CC(=O)N1CCN(c2cccc(C(F)(F)F)c2)CC1 (stereo not drawn)	G9a inh 35µM
COc1ccc(NC2CCCN(C(=O)c3ccc(C(C)=O)s3)C2)cc1 (stereo not drawn)	G9a inh 50.1µM
CCCC(=O)OC1=C(C(C)=O)N(Cc2ccccc2)S(=O)(=O)c2ccccc21	BAZ2B inh inconclusive, JMJD2A Tudor inh inconclusive, G9a inh inconclusive (no result: CtBP-E1A inh, Six1-Eya2 inh)
Cc1ccc(C2C(C#N)=C(N)N(c3cccnc3)C3=C2C(=O)CCC3)s1 (stereo not drawn)	BAZ2B inh inconclusive, Six1-Eya2 inh inconclusive, G9a inh 40µM
COc1ccc(OC)c(CNC(=O)CN(c2ccc(C)cc2)S(=O)(=O)N(C)C)c1	none (no result: CtBP-E1A inh, Six1-Eya2 inh)
COc1cc2ncnc(N(C)Cc3csc(C)n3)c2cc1-c1ccc2c(c1)OCO2	JMJD2A Tudor inh 8.9µM (no result: CtBP-E1A inh, HP1b chromo inh, BAZ2B inh, Six1-Eya2 inh, G9a inh)
O=C(NNC(=O)c1ccccc1-n1cccc1)c1ccc(Cl)cc1Cl	none
Cc1cccc(-c2nc3scc(CCNS(=O)(=O)c4ccc(F)c(C(F)(F)F)c4)n3n2)c1	none (no result: CtBP-E1A inh, Six1-Eya2 inh)
O=C(Oc1ccc2c(c1)OCC2=O)c1ccccc1	Six1-Eya2 inh -71
Cc1cc(C(=O)N/N=C/c2ccc(-c3cccc([N+](=O)[O-])c3)o2)n[nH]1	none
Cc1nnc(NC(=O)CSc2ccc3nnc(-c4ccccn4)n3n2)s1	JMJD2A Tudor inh 79.4µM (no result: CtBP-E1A inh, BAZ2B inh)
Fc1ccccc1Sc1ccccc1CNC1=NCCN1	HP1b chromo inh inconclusive, JMJD2A Tudor inh inconclusive, G9a inh 7.1µM
Cc1ccc(Nc2nnc(SCC3CCCCO3)s2)cc1 (stereo not drawn)	G9a inh 40µM

From PubChem
